In PubChem BioAssay (Tox21):
“And” between values parts separate entries of the source, which are not always exact repeats. Identical values can stand only once. A number with no mark means an inactive call. Inconclusive results are not listed. A call without a number means that no potency is given here. The source made the active and inactive calls. Unless noted, calls come from the whole dose curve; as a rule, active = well fitted curve in the direction sought with a large enough effect in the repeat runs; inconclusive = weak or mixed curves; inactive = no such curve, though single readings can be large; an effect the other way counts as inactive or inconclusive.

Assays:
[1] = qHTS assay to identify small molecule agonists of the estrogen receptor alpha (ER-alpha) signaling pathway in the presence of an antagonist - cell viability counter screen (AID 1259386);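 note: series mostly up to about 92 µM; cells exposed to compounds for 22 h at 37 °C before the viability read; nearly all actives have a fitted effect of over 30% in size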
Summary of the method: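 The test measures whether compounds kill ER-alpha reporter cells (VM7Luc4E2) under antagonist co-treatment (ICI-182,780, 10.0nM). Fluorescence from CellTiter-Fluor is read after a 22hr exposure.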

[2] = biological target: Progesterone receptor (Homo sapiens) (UniProt P06401); assay: qHTS assay to identify small molecule agonists of the progesterone receptor (PR) signaling pathway (AID 1346784; calls by dose curve; note: nearly all actives have a fitted effect of over 30% in size; note: potency is the fitted concentration of half-maximal effect)
Progesterone receptor (Homo sapiens), sequence (P06401 whole entry, looked up): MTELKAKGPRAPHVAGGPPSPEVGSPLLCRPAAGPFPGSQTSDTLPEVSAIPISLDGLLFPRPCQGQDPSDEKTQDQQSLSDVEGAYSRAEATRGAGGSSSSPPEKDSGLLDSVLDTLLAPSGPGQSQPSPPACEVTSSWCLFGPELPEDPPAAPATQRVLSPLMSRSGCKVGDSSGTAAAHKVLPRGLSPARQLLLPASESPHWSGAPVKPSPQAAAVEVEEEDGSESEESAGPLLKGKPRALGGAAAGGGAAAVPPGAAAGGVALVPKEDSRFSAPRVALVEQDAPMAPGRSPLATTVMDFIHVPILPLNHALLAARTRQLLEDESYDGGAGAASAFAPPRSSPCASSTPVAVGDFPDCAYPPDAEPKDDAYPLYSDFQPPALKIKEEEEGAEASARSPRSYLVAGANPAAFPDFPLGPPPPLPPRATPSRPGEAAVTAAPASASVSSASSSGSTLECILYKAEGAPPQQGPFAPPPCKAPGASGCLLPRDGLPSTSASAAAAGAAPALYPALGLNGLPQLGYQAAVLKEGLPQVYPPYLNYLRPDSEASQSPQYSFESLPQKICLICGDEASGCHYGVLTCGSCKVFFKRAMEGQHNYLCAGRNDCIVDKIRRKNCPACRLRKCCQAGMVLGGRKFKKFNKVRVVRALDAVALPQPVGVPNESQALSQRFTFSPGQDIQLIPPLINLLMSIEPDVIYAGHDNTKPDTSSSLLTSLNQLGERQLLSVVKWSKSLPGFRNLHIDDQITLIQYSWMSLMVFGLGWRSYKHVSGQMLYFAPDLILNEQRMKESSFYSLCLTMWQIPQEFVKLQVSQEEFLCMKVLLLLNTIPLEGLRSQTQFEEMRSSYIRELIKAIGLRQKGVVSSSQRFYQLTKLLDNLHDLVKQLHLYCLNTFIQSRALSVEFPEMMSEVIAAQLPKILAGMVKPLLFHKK
Summary of the method: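 Reporter assay, GripTite PR-UAS-bla HEK 293T cells: 16 hr exposure to DMSO-dissolved compounds at 37C, 5% CO2, in steroid-depleted (2% charcoal-stripped FBS) medium; beta-lactamase measured by FRET fluorescence.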

[3] = biological target: Progesterone receptor (Homo sapiens) (UniProt P06401); assay: qHTS assay to identify small molecule antagonists of the progesterone receptor (PR) signaling pathway (AID 1346795; active = well fitted inhibition curve with a large enough effect in the signal ratio in the repeat runs, not every such curve was filed as active; the % refers to the signal ratio; note: potency is the fitted concentration of half-maximal effect)
Summary of the method: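 Stimulus R5020 at 1 nM final; cells HEK293T PR-UAS-bla; medium with 2% charcoal-stripped FBS; compound exposure 16 hr at 37C, 5% CO2; detection by FRET beta-lactamase substrate, 2 hr, room temperature.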

[4] = qHTS assay to identify small molecule agonists of the progesterone receptor (PR) signaling pathway - cell viability counter screen (AID 1346799; calls by dose curve; note: nearly all actives have a fitted effect of over 45% in size)
Summary of the method: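 Multiplexed viability read: CellTiter-Glo luminescence, 30 min RT, following LiveBLAzer FRET measurement on PR-UAS-bla HEK293T cells exposed to compounds 16 hr.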

[5] = qHTS assay to identify small molecule antagonists of the TGF-beta/Smad signaling pathway - cell viability counter screen (AID 1346824); note: nearly all actives have a fitted effect of over 50% in size
Summary of the method: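 SBE-bla HEK 293T cells, incubated overnight, then compound plus 0.25 ng/mL TGF-beta1 (stock added) for 5 hr at 37 C. Viability was read in the same wells by CellTiter-Glo luminescence after 30 min at room temperature.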

[6] = qHTS assay to identify small molecule agonists of the TGF-beta/Smad signaling pathway - cell viability counter screen (AID 1346829); note: top concentration of the series differs between compounds; nearly all actives have a fitted effect of over 45% in size
Summary of the method: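 Same-well cytotoxicity: CellTiter-Glo added after the 2 hr room-temperature beta-lactamase substrate step, luminescence measured 30 min later; cells had 5 hr of compound at 37 C.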

[7] = qHTS assay to identify small molecule agonists of the TGF-beta/Smad signaling pathway (AID 1346859; active = well fitted activation curve with a large enough effect in the signal ratio in the repeat runs, not every such curve was filed as active; the % refers to the signal ratio; note: series mostly up to about 77 µM)
Summary of the method: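 Screening used HEK 293T SBE-bla cells at 4,000/well. Test agents: 5 hr, 37 C. Detection: FRET substrate, 2 hr RT, then excitation 405 nm with emissions at 460 and 530 nm.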

[8] = biological target: Thyrotropin-releasing hormone receptor (Homo sapiens) (UniProt P34981); assay: qHTS assay to identify small molecule antagonists of the thyrotropin-releasing hormone receptor (TRHR) signaling pathway (AID 1346877; active = well fitted inhibition curve with a large enough effect in the repeat runs, not every such curve was filed as active; note: series mostly up to about 51 µM)
Thyrotropin-releasing hormone receptor (Homo sapiens), sequence (P34981 whole entry, looked up): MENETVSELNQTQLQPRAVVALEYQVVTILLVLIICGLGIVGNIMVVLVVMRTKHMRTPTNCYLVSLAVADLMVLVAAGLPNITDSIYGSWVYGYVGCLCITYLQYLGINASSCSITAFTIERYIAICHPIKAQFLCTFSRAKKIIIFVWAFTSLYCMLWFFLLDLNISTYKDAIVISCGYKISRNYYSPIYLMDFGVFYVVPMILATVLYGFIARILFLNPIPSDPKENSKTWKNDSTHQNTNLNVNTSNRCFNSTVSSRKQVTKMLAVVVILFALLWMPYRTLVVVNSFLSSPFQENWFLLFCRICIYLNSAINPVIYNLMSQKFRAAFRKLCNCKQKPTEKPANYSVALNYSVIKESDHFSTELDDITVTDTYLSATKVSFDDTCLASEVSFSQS
Summary of the method: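 Overnight-plated (18 h, 37 °C) HEK293 cells expressing TRHR were dye-loaded 2 h, treated with compound, then stimulated with TRH at 1 nM final. Fluorescence intensity was captured every second for 3 min.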

[9] = biological target: Thyrotropin-releasing hormone receptor (Homo sapiens) (UniProt P34981); assay: qHTS assay to identify small molecule agonists of the thyrotropin-releasing hormone receptor (TRHR) signaling pathway (AID 1346891; calls by dose curve; note: series mostly up to about 58 µM)
Summary of the method: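 Readout was intracellular calcium fluorescence in TRHR-Hek293 cells. Cells were incubated 18 h, dye-loaded 2 h at 37 °C, and treated with compound in agonist mode.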

[10] = Human pregnane X receptor (PXR) small molecule agonists, qHTS cell viability counter screen (AID 1346977); note: nearly all actives have a fitted effect of over 50% in size
Summary of the method: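 In each well, the PXR reporter HepG2 line was checked for viability: CellTiter-Fluor reagent added 23hr post-dosing, fluorescence read after 1hr incubation at 37C.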

[11] = Caspase-3/7 induction in HepG2 cells by small molecules, qHTS assay (AID 1346978); note: nearly all actives have a fitted effect of over 15% in size
Summary of the method: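 Wild-type HepG2 cells, 2,000/well, settled 5 hr at 37 C and 5% CO2, then compound-treated for 17 hr; caspase-3/7 activity read by luminescent Caspase-Glo 3/7 after 30 min at room temperature.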

[12] = Caspase-3/7 induction in CHO-K1 cells by small molecules, qHTS cell viability counter screen (AID 1346979); note: nearly all actives have a fitted effect of over 35% in size; note: potency is the fitted concentration of half-maximal effect
Summary of the method: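 Following a 5hr settling period, CHO-K1 cells at 1,500 per well received DMSO-dissolved compounds. Cell viability was quantified 16hr later by CellTiter-Fluor fluorescence, measured after 1hr with reagent at 37C.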

[13] = Caspase-3/7 induction in CHO-K1 cells by small molecules, qHTS assay (AID 1346980); note: nearly all actives have a fitted effect of over 15% in size
Summary of the method: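 Wild-type CHO-K1 cells exposed to compounds for 17hr at 37 C, 5% CO2. Caspase-3/7 activity then measured by Caspase-Glo 3/7 luminescence after 30min at room temperature.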

[14] = Caspase-3/7 induction in HepG2 cells by small molecules, qHTS cell viability counter screen (AID 1346981); note: series mostly up to about 92 µM; nearly all actives have a fitted effect of over 30% in size
Summary of the method: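 Treatment of HepG2 cells with DMSO-delivered compounds ran 16 hr at 37 C following a 5-hr pre-incubation of 2,000 cells/well. CellTiter-Fluor fluorescence, read after 1 hr, served as the viability measure in a qHTS format.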

[15] = biological target: Nuclear receptor subfamily 1 group I member 2 (Homo sapiens) (UniProt O75469); assay: Human pregnane X receptor (PXR) small molecule agonists, qHTS assay (AID 1346982); note: nearly all actives have a fitted effect of over 35% in size; note: potency is the fitted concentration of half-maximal effect
Nuclear receptor subfamily 1 group I member 2 (Homo sapiens), sequence (O75469 whole entry, looked up): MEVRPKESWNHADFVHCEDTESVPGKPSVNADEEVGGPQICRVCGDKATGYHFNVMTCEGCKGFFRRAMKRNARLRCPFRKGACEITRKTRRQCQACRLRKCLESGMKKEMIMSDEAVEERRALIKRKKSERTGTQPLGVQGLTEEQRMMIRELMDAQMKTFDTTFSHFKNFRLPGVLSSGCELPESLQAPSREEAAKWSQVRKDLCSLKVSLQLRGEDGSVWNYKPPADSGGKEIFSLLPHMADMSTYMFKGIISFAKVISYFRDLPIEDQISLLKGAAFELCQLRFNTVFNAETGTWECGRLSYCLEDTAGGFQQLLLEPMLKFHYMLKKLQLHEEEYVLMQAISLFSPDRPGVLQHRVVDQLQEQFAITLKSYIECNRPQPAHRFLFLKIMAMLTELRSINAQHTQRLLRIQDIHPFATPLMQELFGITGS
Summary of the method: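 Stable HepG2 line reporting PXR-mediated CYP3A4 expression via luciferase. Treatment: 24 hr with compounds in DMSO at 37 C. Detection: ONE-Glo luminescence.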

[16] = biological target: Nuclear receptor subfamily 1 group I member 2 (Rattus norvegicus) (UniProt Q9R1A7); assay: Rat pregnane X receptor (rPXR) activation by small molecules, qHTS assay (AID 1346983); conditions: rPXR luciferase reporter cells, One-Glo luminescence, 24 h; max activation: stronger effect = higher value; note: nearly all actives have a fitted effect of over 20% in size
Nuclear receptor subfamily 1 group I member 2 (Rattus norvegicus), sequence (Q9R1A7 whole entry, looked up): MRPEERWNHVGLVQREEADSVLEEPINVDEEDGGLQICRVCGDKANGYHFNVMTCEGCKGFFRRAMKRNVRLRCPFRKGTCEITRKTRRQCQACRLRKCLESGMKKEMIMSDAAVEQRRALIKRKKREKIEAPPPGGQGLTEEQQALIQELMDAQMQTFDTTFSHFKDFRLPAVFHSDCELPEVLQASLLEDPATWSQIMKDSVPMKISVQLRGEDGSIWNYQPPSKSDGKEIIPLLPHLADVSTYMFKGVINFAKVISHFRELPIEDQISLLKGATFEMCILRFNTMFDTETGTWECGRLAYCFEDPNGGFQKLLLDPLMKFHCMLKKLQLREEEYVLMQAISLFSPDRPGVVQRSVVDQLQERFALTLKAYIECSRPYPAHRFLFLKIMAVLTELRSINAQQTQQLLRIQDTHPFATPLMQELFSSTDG
Summary of the method: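 Cell-based rPXR activation assay: rPXR cells, 2,000 per well, rested 5hr at 37 C, then exposed to compounds in DMSO for 24 hr at 37 C. Luciferase activity read by One-Glo luminescence after 30 min at room temperature.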

[17] = biological target: Nuclear receptor subfamily 1 group I member 2 (Homo sapiens) (UniProt O75469); assay: CYP3A4 induction through human pregnane X receptor (PXR) by small molecules, qHTS assay (AID 1346984); note: nearly all actives have a fitted effect of over 40% in size
Summary of the method: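 After 24 h at 37C with compound, DPX-2 cells (HepG2, co-transfected PXR response element and CYP3A4 promoter-luciferase) got 3uM final P450-Glo Luciferin-IPA for 3 h; One-Glo luminescence followed.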

[18] = biological target: Nuclear receptor subfamily 1 group I member 2 (Homo sapiens) (UniProt O75469); assay: Human pregnane X receptor (PXR) activation by small molecules, qHTS assay (AID 1346985); note: nearly all actives have a fitted effect of over 40% in size
Summary of the method: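 DPX-2 cells (HepG2 co-transfected with a PXR response element and a CYP3A4-promoter luciferase construct) were seeded at 2,000 per well, rested 5 hr at 37C, then exposed to DMSO-dissolved compounds for 24 hr. Activation was read as luciferase luminescence.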

[19] = biological target: Cytochrome P450 2D6 (Homo sapiens) (UniProt P10635); assay: Cytochrome P450 Family 2 Subfamily D Member 6 (CYP2D6) small molecule antagonists: luciferase reporter qHTS assay (AID 1671196); note: nearly all actives have a fitted effect of over 50% in size; note: potency is the fitted concentration of half-maximal effect
Cytochrome P450 2D6 (Homo sapiens), sequence (P10635 whole entry, looked up): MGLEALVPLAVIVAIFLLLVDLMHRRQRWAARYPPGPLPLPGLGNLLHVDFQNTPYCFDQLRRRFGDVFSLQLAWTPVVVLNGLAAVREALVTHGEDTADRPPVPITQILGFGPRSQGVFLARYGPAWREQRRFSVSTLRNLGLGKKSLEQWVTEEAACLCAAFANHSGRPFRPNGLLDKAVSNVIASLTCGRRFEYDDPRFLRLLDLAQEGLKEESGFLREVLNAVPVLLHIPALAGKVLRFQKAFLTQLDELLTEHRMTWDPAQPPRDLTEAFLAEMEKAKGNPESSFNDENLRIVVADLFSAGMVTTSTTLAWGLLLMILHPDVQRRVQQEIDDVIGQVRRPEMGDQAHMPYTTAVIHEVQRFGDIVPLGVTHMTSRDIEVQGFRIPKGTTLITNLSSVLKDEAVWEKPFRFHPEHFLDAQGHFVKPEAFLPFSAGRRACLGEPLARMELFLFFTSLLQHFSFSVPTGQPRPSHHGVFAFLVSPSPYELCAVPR
Summary of the method: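 Chemicals tested for interference with CYP2D6 activity; proluciferin substrate, NADPH regeneration, 1 h at room temperature, luminescent detection.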

[20] = qHTS assay to identify small molecule antagonists of the progesterone receptor (PR) signaling pathway - cell viability counter screen (AID 1346798); note: series mostly up to about 92 µM; nearly all actives have a fitted effect of over 50% in size
Summary of the method: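 In the same plates used for the beta-lactamase readout, cell viability of compound- and R5020-treated PR-UAS-bla HEK293T cells (16 hr, 37C) was assessed by CellTiter-Glo luminescence.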

| SMILES | Potency [1] | Potency [2] | Potency [3] | Potency [4] | Potency [5] | Potency [6] | outcome [7] | Potency [8] | Potency [9] | Potency [10] | Potency [11] | Potency [12] | Potency [13] | Potency [14] | Potency [15] | max activation [16] [%] | Potency [17] | Potency [18] | Potency [19] | Potency [20] |
| --- | --- | --- | --- | --- | --- | --- | --- | --- | --- | --- | --- | --- | --- | --- | --- | --- | --- | --- | --- | --- |
| Cc1ccc(S(=O)(=O)O)cc1C | inactive | inactive | inactive | inactive | inactive | inactive | inactive | inactive | inactive | inactive | inactive | inactive | inactive | inactive | inactive | -0.712 | inactive | inactive | inactive |  |
| O=C(O)CCCCCCCCCCCC(=O)O | inactive | inactive | inactive | inactive | inactive | inactive |  | inactive | inactive | inactive | inactive | inactive | inactive | inactive | inactive |  |  |  | 17.6 µM (active) | inactive |
| O=C(O)c1ccc(O)cc1 | inactive | inactive | inactive | inactive | inactive | inactive | inactive | inactive | inactive | inactive | inactive | inactive | inactive | inactive | inactive |  |  |  | inactive | inactive |
| FC(F)(F)C(Cl)Br (stereo unspecified) | inactive | inactive | inactive | inactive | inactive | inactive | inactive |  |  | inactive | inactive | inactive | inactive | inactive | inactive | -0.375 | inactive | inactive | inactive | inactive |
| [Na+] | inactive | inactive | inactive | inactive |  | inactive | inactive |  |  | inactive | inactive | inactive | inactive | inactive | inactive |  |  |  | inactive | inactive |
| C=CCNCC=C | inactive | inactive | inactive | inactive | inactive | inactive | inactive | inactive | inactive | inactive | inactive | inactive | inactive | inactive | inactive |  |  |  | inactive | inactive |
| CCC/C=C/C=O | inactive | inactive | inactive | inactive | inactive | inactive | inactive | inactive | inactive | inactive | inactive | inactive | inactive | inactive | inactive |  |  |  |  |  |
| CC(C)[N+](C)(CCOC(=O)C1c2ccccc2Oc2ccccc21)C(C)C | inactive | inactive | inactive | inactive |  | inactive | inactive | inactive | inactive | inactive | inactive | inactive | inactive | inactive | inactive | 0.826 | inactive | inactive | 100 nM (active) and 195 nM (active) | inactive |
| CC(=O)[C@@]1(O)CC[C@H]2[C@@H]3C[C@H](C)C4=CC(=O)C=C[C@]4(C)[C@@]3(F)[C@@H](O)C[C@@]21C | inactive | 61.1 nM (active) and 168 nM (active) | inactive | inactive |  | inactive | inactive | inactive | inactive | inactive | inactive | inactive | inactive | inactive | 15.4 µM (active) |  | inactive | inactive | inactive | inactive |
| COc1ccc(-c2coc3cc(O)cc(O)c3c2=O)cc1 | inactive | inactive | 6.11 µM (active) |  |  | inactive | inactive | inactive | inactive |  | inactive | 69.1 µM (active) | inactive |  | 30.9 µM (active) and 30.6 µM (active) |  |  |  | 45.2 µM (active) | inactive |
| CN1CCOCC1 | inactive | inactive | inactive | inactive |  | inactive | inactive | inactive | inactive | inactive | inactive | inactive | inactive | inactive |  |  |  |  |  | inactive |
| C=CC(C)(O)CCC=C(C)C (stereo unspecified) | inactive | inactive | inactive | inactive |  | inactive | inactive | inactive | inactive | inactive | inactive | inactive | inactive | inactive | inactive |  |  |  | inactive | inactive |
| O=C(O)COCCN1CCN(C(c2ccccc2)c2ccc(Cl)cc2)CC1 (stereo unspecified) | inactive | inactive | inactive | inactive |  | inactive | inactive | inactive | inactive | inactive | inactive | inactive | inactive | inactive | inactive | 1.59 |  | inactive |  | inactive |
| Nc1cc(Cl)c(N)c(Cl)c1 | inactive | inactive | inactive | inactive |  | inactive | inactive | inactive | inactive | inactive | inactive | inactive | inactive | inactive | 68 µM (active) and 54.5 µM (active) |  |  |  | 25 µM (active) | inactive |
| Cc1ccc(C(C)(C)C)cc1 | inactive | inactive | inactive | inactive | inactive | inactive | inactive | inactive | inactive | inactive | inactive | inactive | inactive | inactive | inactive |  |  |  | inactive | inactive |
